Among the data in PubChem BioAssay (NCATS) are outcome values, retold here.

Active and inactive are the calls of the source. Calls come from the whole dose curve; as a rule, active = well fitted curve in the direction sought with a large enough effect; inconclusive = small, poorly fitted or top-dose-only effect, or another doubt; inactive = no such curve, though single readings can be large or run the other way.

The assay can be described thus: Cellular Toxicity (caspase-3) MRC-5 (AID 659).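 Note: cells exposed to compound for 16 h at 37 °C.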 The settings on record: MRC-5 cells, luminescence, normalized: DMSO 0%, 10 µM staurosporine 100%; series mostly up to 91.7 µM. An excerpt:
NIH Chemical Genomics Center [NCGC]
NIH Molecular Libraries Screening Centers Network [MLSCN]
National Institutes of Environmental Health Sciences [NIEHS]
National Toxicology Program [NTP]
We have developed a 1536-well cell-based assay for quantitative high throughput screening (qHTS) against a number of cell lines to determine in vitro caspase 3/7 activity of small molecules. This particular assay uses the MRC-5 cell line which is derived from human normal lung fibroblasts.
NCGC Assay Protocol Summary:
The Caspase-Glo 3/7 assay (Promega) is a homogeneous method to measure caspase-3 and caspase-7 activities in cultured cells. The quantitation of caspase 3/7 activity is based on the cleavage of a peptide-aminoluciferin substrate. After caspase cleaves the substrate the free aminoluciferin is liberated and serves as the substrate of luciferase, which generates the light. The luminescent signal is proportional to amount of caspase 3/7 activity present.
Using the Caspase-Glo 3/7 assay, the amount of caspase 3/7 activity was measured in the MRC-5 line with complete culture medium following compound treatment for 16 hours. The assay was performed in opaque white 1536-well plates. In the screen, tamoxifen and staurosporine were used as positive controls. Library compounds were measured for their ability to cause the activation of caspase 3/7 in the cell line, as reflected by an increase in luminescence signal, in a concentration-dependent manner. Data were normalized to the controls for basal activity (DMSO only) and 100% stimulation (10 uM staurosporine). AC50 values were determined from concentration-response data modeled with the standard Hill equation.
qHTS protocol for caspase 3/7 assay in MRC-5 cells
[Step] [Parameter] [Value] [Description]
1. Reagent; 5 uL; 1500 MRC-5 cells/well
2. Time; 5 hr; 37 °C incubation
4. Controls; 23 nL; Tamoxifen 0.23 uM to 100 uM & staurosporine 1.4 pM to 100 uM
5. Time; 16 hr; 37 °C incubation
6. Reagent; 5 uL; Caspase-Glo 3/7 reagent
7. Time; 1 hr; Room Temperature
8. Detection; Luminescence; Viewlux plate reader
Keywords: caspase 3/7, apoptosis, MRC-5 cell line, luminescence, NTPHTS, NTPHTS_NCGC, NIEHS, EPA, DSSTox, MLSMR, MLSCN, NIH Roadmap, qHTS, NCGC
In the case of `c1ccc2n[nH]nc2c1`, the result was inactive.
Consider `CCOCCOCC`, for which the call was inactive.
In the case of `Cc1cccc2ccccc12` it was “inactive”; in that of `CC(C)(C)OCC1CO1` (stereo not given), “inactive”; in that of `CC(=O)Nc1ccc(N)cc1`, “inactive”.
As for `Cc1ccccc1C(N)=O`, the compound was classed as inactive.
As for `CCC=O`, the entry is “inactive”.
As for `C=CC(=O)OCCCC`, the entry is “inactive”; as for `CC(=O)CC(C)C`, “inactive”; as for `Nc1ccc([N+](=O)[O-])c(N)c1`, “inactive”.
In the case of `O=C(Cl)c1cccc([N+](=O)[O-])c1` it was “inactive”; in that of `Nc1nc(-c2ccccc2)cs1`, “inactive”.
With `CC/C=C1/OC(=O)c2ccccc21`, the call was inactive.
As for `O=Nc1ccc(NO)cc1`, the entry is “inactive”; as for `CCCCCNCCCCC`, “inactive”; as for `O=C(O)/C=C/C(=O)O`, “inactive”.
In the case of `C1CCC2OC2C1` (stereo not given) it was “inactive”.
In the case of `Cc1cc(C)cc([N+](=O)[O-])c1` it was “inactive”.
On to `Cc1ccccc1C(=O)O`, for which the result was inactive.
For the compound `CCCOCC(C)O` (stereo not given), the call was inactive.
`CC(C)=CCC/C(C)=C/C=O`: the result was inactive.
In the case of `C=CCCC`, the result was inactive.
As to `Cc1ccc2c(c1[N+](=O)[O-])C(=O)c1ccccc1C2=O`, the compound was called inactive.
In the case of `Cc1c(N)cccc1[N+](=O)[O-]` it was “inactive”.
In the case of `CC(C)(O)C(=O)O` it was “inactive”; in that of `CCNc1cc(O)ccc1C`, “inactive”; in that of `c1ccc(Nc2ccccc2)cc1`, “inactive”.
As for `CO[Si](CCCNCCC[Si](OC)(OC)OC)(OC)OC`, the entry is “inactive”.
As to `CC1CCCO1` (stereo not given), the call was inactive.
For `C1CCOC1`, the compound was classed as inactive.
As for `C=C(C)C(=O)OCCCCCC`, the entry is “inactive”.
On to `CC#N`, for which the compound was classed as inactive.
In the case of `CCCC(Cl)CCCC(Cl)CCC(Cl)CCC(Cl)CCC(Cl)CCCC(Cl)CCC` (stereo not given), the call was inactive.
As to `CCOC(C)(C)C`, the compound was called inactive.
Consider `CC(=O)c1cc(C)oc1C`, for which the call was inactive.
As for `Cc1ccc(C(=O)O)cc1`, the entry is “inactive”.
As for `Cc1ccc2ccccc2c1[N+](=O)[O-]`, the entry is “inactive”; as for `CC(C=O)Cc1ccc(C(C)(C)C)cc1` (stereo not given), “inactive”; as for `O=Cc1c(Cl)cccc1Cl`, “inactive”.
For the compound `O=[N+]([O-])c1cccc(C(F)(F)F)c1`, the compound was called inactive.
